Among the test systems are SR leukemia; RPMI-8226 leukemia; OVCAR-8 ovarian; OVCAR-5 ovarian; OVCAR-4 ovarian; SK-OV-3 ovarian; IGROV1 ovarian; OVCAR-3 ovarian; NCI/ADR-RES ovarian; T-47D breast; BT-549 breast; MDA-MB-435 melanoma; SW-620 colon; MCF7 breast; HCT-116 colon; HCC-2998 colon; KM12 colon; HS 578T breast.
Common to all, as to test: NCI-60 one-dose screen, 48 h (100 = growth as untreated, 0 = no growth, -100 = all killed)
Holding throughout (settings): 10 µM

This is part of a sample that, as a whole, favours compounds with a hit. Of some 83,000 tested, about 20% had one in any assay.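 Activity criterion: percent growth below 10, measured after cells in 96-well plates were exposed to a single compound concentration for 48 hours.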 Unmarked numbers belong to inactive results. Activity calls are given as the source filed them.

Consider `NC(N)=NS(=O)(=O)c1ccc(Nc2ccc3nnc(-c4ccncc4)n3n2)cc1`, for which the growth with SR leukemia was 96.9%; in the assay on RPMI-8226 leukemia it was 104%; in the assay with OVCAR-8 ovarian it was 96.7%; in the assay with OVCAR-5 ovarian it was 100%; in the assay with OVCAR-4 ovarian, 103%; with SK-OV-3 ovarian it was 104%. The growth in the assay on IGROV1 ovarian was 113%; with OVCAR-3 ovarian, 110%; in the assay on NCI/ADR-RES ovarian, 105%; with T-47D breast, 96.4%; in the assay on BT-549 breast, 112%; with MDA-MB-435 melanoma, 110%. Further, the growth in the assay with SW-620 colon is 97.6%; with MCF7 breast, 91.3%; in the assay on HCT-116 colon, 100%; with HCC-2998 colon it was 99.1%; with KM12 colon, 100%.

As to `COc1ccc(-c2nnc(N3CCN(C(=O)CN4CCN(c5ccc(Cl)cc5)CC4)CC3)nc2-c2ccc(OC)cc2)cc1`, the growth in the assay with SR leukemia is 54.2%; in the assay on RPMI-8226 leukemia, -44.9% (active); with OVCAR-8 ovarian, 66.1%; in the assay with OVCAR-5 ovarian, 114%; in the assay on OVCAR-4 ovarian it was 61.5%; with SK-OV-3 ovarian it was 102%. The growth in the assay with IGROV1 ovarian was 62.7%; with OVCAR-3 ovarian it was 73.1%; in the assay with NCI/ADR-RES ovarian it was 81.8%; with T-47D breast, 38.2%; in the assay with BT-549 breast, 59%; in the assay with MDA-MB-435 melanoma, 68%. Further, the growth is 69.3% with SW-620 colon; 37.1% in the assay on MCF7 breast; 34.1% with HCT-116 colon; 75.2% with HCC-2998 colon; 50.5% in the assay with KM12 colon.

As for `Cc1ccc(Cl)cc1Nc1nc(C(F)(F)F)ccc1C(=O)N/N=C/c1c(Cl)cccc1Cl`, the growth is 123% in the assay on SR leukemia; -51.2% (active) with RPMI-8226 leukemia; 10.6% with OVCAR-8 ovarian; 24.2% in the assay on OVCAR-5 ovarian; 17.5% with OVCAR-4 ovarian; -8.46% (active) in the assay with SK-OV-3 ovarian. For the same molecule, the growth in the assay with IGROV1 ovarian is -8.67% (active); with OVCAR-3 ovarian, -28.5% (active); in the assay on NCI/ADR-RES ovarian it was 5.19% (active); with T-47D breast it was -10.9% (active); in the assay with BT-549 breast it was 31%; in the assay on MDA-MB-435 melanoma it was 13.1%. For the same molecule, the growth with SW-620 colon was 3.99% (active); in the assay on MCF7 breast, 2.24% (active); with HCT-116 colon it was 12.7%; in the assay on KM12 colon it was -15.9% (active).

For `COc1ccc2c(c1)/C(=C/c1cc(OC)c(OC)c(OC)c1)C(=O)N2C`, the growth was 17% in the assay with SR leukemia; -25.2% (active) with RPMI-8226 leukemia; 28.8% in the assay with OVCAR-8 ovarian; 66.4% in the assay on OVCAR-5 ovarian; 47.3% in the assay on OVCAR-4 ovarian; 19.3% with SK-OV-3 ovarian. Also, the growth was 0.661% (active) in the assay on IGROV1 ovarian; -72% (active) with OVCAR-3 ovarian; 2.46% (active) with NCI/ADR-RES ovarian; -11.1% (active) in the assay on T-47D breast; 57.1% in the assay with BT-549 breast; -50.3% (active) with MDA-MB-435 melanoma. Moreover, the growth was 1.64% (active) with SW-620 colon, 4.54% (active) with MCF7 breast, 19.3% in the assay on HCT-116 colon and -20.8% (active) with KM12 colon.

Turning to `CN(C1c2ccccc2Oc2ccccc21)S(=O)(=O)c1cc(Cl)ccc1Cl`, the growth is 12.8% in the assay on SR leukemia; 67.3% in the assay on RPMI-8226 leukemia; 65.8% in the assay with OVCAR-8 ovarian; 84.4% in the assay with OVCAR-5 ovarian; 69.2% with OVCAR-4 ovarian; 54.5% in the assay with SK-OV-3 ovarian. The growth with OVCAR-3 ovarian is 19.4%; in the assay with HS 578T breast it was 76.2%; in the assay with NCI/ADR-RES ovarian it was 51.9%; in the assay with T-47D breast, 39.3%; with BT-549 breast, 71.9%; in the assay with MDA-MB-435 melanoma, 4.17% (active). For the same molecule, the growth is 30.3% with SW-620 colon; 21.4% in the assay on MCF7 breast; 31.3% in the assay with HCT-116 colon; 84.3% in the assay on HCC-2998 colon; 42.8% in the assay with KM12 colon.

With `COCCNCC(O)Cn1c2ccc(Cl)cc2c2cc(Cl)ccc21` (centres undefined), the growth was -19.9% (active) in the assay on SR leukemia; -36.9% (active) in the assay with RPMI-8226 leukemia; -69.9% (active) in the assay on OVCAR-8 ovarian; -79.1% (active) in the assay on OVCAR-5 ovarian; -97.3% (active) in the assay with OVCAR-4 ovarian; 52.7% in the assay with SK-OV-3 ovarian. Moreover, the growth was -46.3% (active) in the assay with OVCAR-3 ovarian; -12.3% (active) in the assay on HS 578T breast; -6.15% (active) with NCI/ADR-RES ovarian; -15.8% (active) with T-47D breast; 11.2% in the assay on BT-549 breast; -83.1% (active) in the assay with MDA-MB-435 melanoma. Further, the growth was 2.98% (active) in the assay with SW-620 colon; -64.8% (active) in the assay on MCF7 breast; -5.18% (active) with HCT-116 colon; -30.1% (active) with HCC-2998 colon; 10.9% in the assay with KM12 colon.

Consider `S=c1c2ncccc2c(-c2ccccn2)nn1Cc1ccccn1`, for which the growth in the assay on SR leukemia was 87.2%; in the assay on RPMI-8226 leukemia, 97.9%; with OVCAR-8 ovarian, 106%; in the assay with OVCAR-5 ovarian, 111%; in the assay on OVCAR-4 ovarian, 97.2%; with SK-OV-3 ovarian, 93.5%. The growth in the assay on OVCAR-3 ovarian was 115%; with HS 578T breast, 111%; with NCI/ADR-RES ovarian, 103%; with T-47D breast, 75.5%; in the assay with BT-549 breast, 79.7%; in the assay on MDA-MB-435 melanoma, 100%. The growth in the assay with SW-620 colon was 109%; in the assay on MCF7 breast, 90.7%; in the assay with HCT-116 colon, 62%; in the assay on HCC-2998 colon, 91.9%; with KM12 colon it was 103%.

Take `CCCCCCCCCCCC(=O)NCCCN(C)C`: the growth was 2.57% (active) in the assay with SR leukemia; 78.4% with RPMI-8226 leukemia; 93.7% with OVCAR-8 ovarian; 91.1% in the assay with OVCAR-5 ovarian; 96.5% in the assay with OVCAR-4 ovarian; 95.6% with SK-OV-3 ovarian. Moreover, the growth with OVCAR-3 ovarian is 108%; with HS 578T breast, 106%; in the assay with NCI/ADR-RES ovarian, 98.7%; with T-47D breast, 84.8%; with BT-549 breast, 70.5%; with MDA-MB-435 melanoma it was 94.5%. Besides, the growth is 102% with SW-620 colon; 65.7% in the assay with MCF7 breast; 67.6% in the assay on HCT-116 colon; 78.5% in the assay on HCC-2998 colon; 104% in the assay on KM12 colon.

Values taken from PubChem BioAssay (NCI).
